# Source: PubChem
# Pf Dd2 inh = qHTS Primary assay for Inhibitors of Plasmodium falciparum Dd2 growth in vitro; P. falciparum Dd2 growth, SYBR Green, 72 h; Potency, µM (doses to about 28.9 µM), for inactives: at the top dose activity, negative = inhibition, most hits filed as inhibitors; 120,000 compounds, 4.3% hits; AID 1347417, 2020; active = well fitted inhibition curve with a large enough effect;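 also: plate controls were DMSO vehicle for no effect and reference drug for full effect; nearly all actives have a fitted effect of over 65% in size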
#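 Infected erythrocytes (Dd2, 0.3% parasitemia, 2.5% hematocrit final) are added to compound in RPMI-1640/Albumax II medium, grown 72 h at 37C in low oxygen, then lysed with saponin/Triton-X containing SYBR Green and read by fluorescence.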
# An asterisk follows results filed as active; i = inactive; [ ] = remark or other dose. The entries come from a sample that favours hits as a whole. Potency is read from the fitted curve at half-maximal effect.
SMILES,Pf Dd2 inh
O=C(Nc1cccc2ccccc12)O[C@@H]1CO[C@H]2[C@@H]1OC[C@@H]2n1nnnc1Sc1ccccc1,i
COc1cc(CNC(=O)CN2CCCc3nc(C4CC4)ncc3C2=O)cc(OC)c1,22%
O=C(c1ccccn1)N1CCN(C(=O)c2nnn3c2COC(c2ccc(Cl)cc2)C3)CC1 (configuration not stated),i
O=C1CCN(S(=O)(=O)c2ccccc2)CCCCCCN1,22%
O=C(NCc1cccc(Cl)c1)c1noc(-c2ccc3c(c2)OCO3)n1,16%
Cc1cc2nc(N(Cc3cccnc3)C(=O)c3ccc(Cl)s3)sc2cc1C,45%
COc1cc2c(cc1OC)C(COc1ccc(C(C)C)cc1)N(C(=O)c1ccc(S(=O)(=O)N3CCCC3)cc1)CC2 (configuration not stated),13µM*
CCc1cc(=O)n(CC(=O)Nc2ccc(OC)c(OC)c2)c(-c2cccc(F)c2)n1,i
COc1cccc(C(=O)NCC2CCCN(Cc3nc4ccccc4[nH]3)C2)c1OC (configuration not stated),i
CCc1ccc(C2CC(=O)Nc3c2c(C)nn3-c2nc(C)cc(C)n2)cc1 (configuration not stated),11µM*
COc1ccc(CN2Cc3cc(NC(=O)c4ccc([N+](=O)[O-])cc4)ccc3OC(C)C2=O)c(OC)c1 (configuration not stated),10µM*
CCc1ccc(C(=O)N2CCCC(c3noc(-c4cc5c(=O)[nH]c(C)cn5n4)n3)C2)cc1 (configuration not stated),0.89µM*
CC(C)CN1C(=O)CCc2cc(NC(=O)c3ccc(N(C)C)cc3)ccc21,-25%
CC(C)(C)NC(=O)N1CCC(Oc2ncccc2C(=O)N2CCOCC2)C1 (configuration not stated),i
O=c1c(-c2cccs2)ccc2n1C[C@H]1C[C@@H]2CN(Cc2cc3ccccc3o2)C1,-16%[44.1 µM]
Cc1cc(C)cc(N2C(=O)CSC23C(=O)N(CC(=O)Nc2ccc(F)cc2F)c2ccccc23)c1 (configuration not stated),10µM*
CCC(=O)C1=C(c2ccc(F)cc2)N(C(=O)CC)n2c(nnc2-c2ccc(OC)cc2)S1,3.2µM*
COCCNc1ccc(-c2noc([C@@H]3CCCN3C3CCC3)n2)cn1,i
Cc1cccc(C(=O)N2C(C(=O)NCC(C)C)COC23CCN(C(=O)c2ccc(F)cc2)CC3)c1 (configuration not stated),i
CSc1ccc(C(=O)N2CCN(Cc3ccccc3)CC(O)C2)cc1 (configuration not stated),-5%
O=C(CCc1ccnc(N2CCOCC2)c1)N1CCN(C(=O)c2ccco2)CC1,34%
CCn1cc(CN2CCC([C@@H]3CNC[C@H]3CO)CC2)c(C)n1,55%
Cc1ccc(-c2noc([C@@H]3Cc4nc[nH]c4CN3C(=O)COCC(=O)O)n2)cc1,11%[44.1 µM]
Cc1c(CC(=O)NC2CCOCC2)c2c(n1CCc1ccccc1)CCCC2=O,10µM*
COc1cc(OC)cc(C(=O)N2CCC(n3cc(-c4nc(-c5ccccc5)no4)nn3)C2)c1 (configuration not stated),169%
SMILES,Pf Dd2 inh
COc1ccc(CNc2cc3c(cn2)CN(C)CCN3C)cc1OC,i
CCc1nc2c(c(-c3ccc(Cl)cc3)n1)CN(C(=O)c1ccccc1F)CC2,-11%
Cc1cnc(C(=O)NC2C[C@H]3CC[C@@H](C2)N3C(=O)Cc2c(C)noc2C)cn1 (some centres not stated),5%
CC(C)NC(=O)N1CC(C(=O)NCc2ccc3c(c2)OCO3)CC(c2ccccc2)C1 (configuration not stated),-11%
COC(=O)c1ccc(CSc2nc3c([nH]c4ccccc43)c(=O)n2-c2ccc(OC)cc2)o1,-10%
Cc1cc(C(=O)N2C[C@@H](COCC3CC3)[C@H](c3ccncc3)C2)on1,7%
Cc1ccc(Cn2c(C(=O)O)c(CNCc3ccc(OC(C)C)cc3)c3ccc(C)cc32)cc1,11µM*
COc1ccc(NC(=O)C2=C(C)Nc3c(C(=O)Nc4ccc(C)cc4)cnn3C2c2cccc(Cl)c2)cc1 (configuration not stated),3.2µM*
C[C@]1(O)CCN(C(=O)Cc2ccc3c(c2)OCO3)C[C@@H]1O,-8%
CC1=C[C@@H](CN2CCN(c3cnccn3)CC2)[C@H](C(C)C)C[C@H]1Cc1nnc(-c2ccc([N+](=O)[O-])cc2)o1,i
C[C@@H](N)C(=O)N1CCC(n2nccc2NC(=O)Nc2ccccc2Cl)CC1,-3%
O=C1N(Cc2ccccc2)C[C@H]2CN(Cc3cccs3)CCN12,-28%[44.1 µM]
Cc1noc(C)c1C(=O)N1CCC(c2nnc(CN(C)C)n2C)CC1,-9%
CC1=C[C@@H](CNC(=O)CCCC(=O)O)[C@H](C(C)C)C[C@H]1Cc1nc2ccc(Cl)cc2[nH]1,-6%
COc1ccc(C(=O)N2CCC3(CC2)CC(OCC2CC2)CCO3)cc1 (configuration not stated),-9%
CC1=C[C@@H](CNC(=O)c2ccco2)[C@H](C(C)C)C[C@H]1CC(=O)NCc1ccccn1,i
O=C(Nc1ccccc1)N1CCN(c2ccc(Cl)nn2)C(=O)C1,-6%
COc1ccc(NC(=O)CCS(=O)(=O)c2cc(Br)cc3c2N(C(C)=O)CC3)c(OC)c1,i
CCc1ccc(NC(=O)CSc2nc(-c3cccc(OC)c3)nc3c2Cc2c(CO)cnc(C)c2O3)cc1,3.5µM*
CN(C)C[C@@H]1CN(C)C[C@H]1NC(=O)c1nn(C)c2ccccc12,18%
O=C(NCCCN1CCCC1=O)C1Cn2cccc2C(=O)N1Cc1ccccc1 (configuration not stated),19%
CCC(=O)N1C[C@@H]2C(=O)N(C)C(=O)[C@@H]2C1,30%
C#C[C@H]1CN2CC[C@H]1C[C@@H]2CNC(=O)Nc1ccc(Oc2ccccc2)cc1,i
COc1ccc(Cn2c(C3CCN(C(=O)c4ccc(OC)c(F)c4)CC3)n[nH]c2=O)cc1,-18%
COCCc1noc(-c2nc(-c3ccc4c(c3)OCO4)no2)n1,i
SMILES,Pf Dd2 inh
CC(=O)N1CCN([C@H]2[C@@H]3OC[C@@H](O3)[C@@H](NC(=O)Nc3cccc(C(F)(F)F)c3)[C@@H]2O)CC1,-15%
COc1ccccc1N1CCN(C(=O)C[C@@H]2CCNC[C@@H]2Cc2cc(-c3ccccc3)on2)CC1,-28%
CC(=O)N1CCCN(c2nc3ncccc3o2)CC1,12%[44.1 µM]
Cc1cc(C)c(S(=O)(=O)NCCn2c(C)cnc2C2CC2)c(C)c1,11µM*
Cc1cc(CNC(=O)CC2C=CS(=O)(=O)C2)c2[nH]c(-c3ccccc3)c(C)c2c1 (configuration not stated),-4%
COCCNC(=O)c1ccc(Cn2c(SCC(N)=O)nc3ccccc3c2=O)cc1,-27%
CN(C)C(=O)C1CN(C(=O)Nc2cc(F)c(F)c(F)c2)CC12CCOCC2 (configuration not stated),6%
CC(CCc1ccccc1)NC(=O)Cn1ncc2c3ccccc3n(Cc3cccc(Cl)c3)c2c1=O (configuration not stated),-5%
COCCN1C(=O)[C@@H]2C[C@@H](CN2Cc2cccc(OC)c2)Oc2ccccc21,10µM*
CNC(=O)c1ccc(C2CCCN2C(=O)CCc2cc3n(n2)CCCNC3)s1 (configuration not stated),-2%
CC(=O)N1CCC(NC[C@@H]2C=C(C)[C@H](Cc3nc4ccc(C)cc4[nH]3)C[C@H]2C(C)C)CC1,11µM*
O=c1c2nc(-c3ccc(O)c(F)c3)ccc2ncn1-c1ccc(F)cc1F,-26%[44.1 µM]
COc1ccc(-c2nc(C3CC3)nc3c2CCN(C(=O)c2ccc4c(c2)OCO4)CC3)cc1,11µM*
